Structures are written as SMILES. Inconclusive results are not listed. Calls of active or inactive are those of the source. Calls come from the whole dose curve; as a rule, active = well fitted activation curve with a large enough effect; inconclusive = small, poorly fitted or top-dose-only effect; inactive = no such curve, though single readings can be large or run the other way.
Potency is the fitted concentration of half-maximal effect.

The assay is described as follows: qHTS Assay for Identifying a Potential Treatment of Ataxia-Telangiectasia: Secondary assay (no NCS) hit validation. For activation: 0% is about no effect.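 Note: phosphorylated KAP1 signal as a proxy for ATM-like kinase activity.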 Conditions: A-T patient fibroblasts, AlphaLISA, no DNA damage added, 90 min; series mostly up to 76.9 µM; activation: at the top concentration. Summed up:
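hTERT-immortalized A-T patient fibroblasts (F2112), 500 cells/well, exposed to compounds at up to 76.7 uM final without NCS at 37C. KAP-1 phosphorylation measured by AlphaLISA after lysis and 6 h detection at 25C.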
For the compound `O=C(Nc1ccc(N2CCCC2)cc1)c1ccc(Cl)cc1Cl`, the “activation” value is -20% (inactive).

Regarding `CC1(C)CC2(CCO1)OC(=O)CC2C(=O)Nc1c(Cl)cccc1Cl` (stereo not drawn), the “activation” value is -1.08% (inactive).

Regarding `COc1ccc(/C=N/Nc2nc(=O)[nH]nc2C)cc1OC`, the “activation” value is -2.15% (inactive). With `C=CS(=O)(=O)c1sc(Cl)c(N2CCOCC2)c1[N+](=O)[O-]`, the “activation” value was 7.53% (inactive). Same read-out and setting: as for `Cc1ccc(C)c(-c2csc(Nc3ncccn3)n2)c1`, the figure is 27.8% (inactive). With `CC(C)(C=O)C1=CC(=O)c2ccccc2C1=O`, the Potency was 51.9 µM (active). With `O=C(CCCC(=O)N1CCCC1)N1CCCC1`, the “activation” value was 7.53% (inactive). Still for that read-out and setting: with `Cc1ccc(OC(=O)c2cc(C)nn2C(C)(C)C)cc1` the figure was 6.96% (inactive); with `O=C(CNCc1cccs1)Nc1ccc(OC(F)(F)F)cc1`, 10.4% (inactive); with `CC(C)c1ccc(C(C(=O)NC2CCCCC2)N(C(=O)c2ccccn2)c2cccnc2)cc1` (stereo not drawn), 2.15% (inactive). For the compound `CCOc1cccc(/C=C/c2ccc3cccc(O)c3n2)c1OC`, the “activation” value was -5.38% (inactive). With `CCC(=O)NC1=C(Cl)C(=O)C(NC(=O)CC)=C(Cl)C1=O`, the “activation” value is 16.1% (inactive). Regarding `CC(=O)Nc1ccc(S(=O)(=O)NCC2(N3CCOCC3)CCCCC2)cc1`, the “activation” value was 29.7% (inactive). Still for that read-out and setting: as for `O=C(CSc1nnc(CNC(=O)c2ccccc2)o1)NCCc1ccccc1`, the figure is 22.6% (inactive); as for `COc1ccc(C(=O)/C=C/C(=O)N(CC(=O)NC2CCCCC2)Cc2ccccc2)c(O)c1`, -0.87% (inactive); as for `Cc1ccc(NC(=O)Nc2cccnc2)cc1NC(=O)Nc1cccnc1`, -0.87% (inactive). Turning to `O=C(Nc1ccc([N+](=O)[O-])cc1)c1cc2ccccc2nc1Cl`, the “activation” value is 14% (inactive). For `CCOC(=O)CN(C(=O)CSc1nnc(COc2ccc(OC)cc2)n1CC)c1ccccc1`, the “activation” value was 5.38% (inactive). Same read-out and setting: as for `CCc1ccc(NC(=O)CNCc2ccc(OC)c(OC)c2)cc1`, the figure is -2.15% (inactive); as for `Cc1ccc(C(=O)c2c(C)oc3c2C(=O)C(=O)c2ccccc2-3)cc1`, 25.2% (inactive); as for `COc1ccc2c(c1)c(N=NC(N)=S)c(O)n2CC(=O)c1ccccc1`, 0% (inactive). The same measure, in the same setting: as for `CC1=C/C(=C\C=C(C#N)C#N)N(C)c2ccccc21`, the figure is 15.1% (inactive); as for `CC(=O)NNC(=O)CN1C(=O)/C(=C/c2ccccc2)SC1=S`, 4.35% (inactive). The same measure, in the same setting: as for `CCCCn1c2c(c(=N)c3ccccc31)CCC2`, the figure is 0% (inactive).

In the case of `CCC(C)Nc1nc(N)c([N+](=O)[O-])c(NCCO)n1` (stereo not drawn), the “activation” value was -5.22% (inactive). Consider `CC(C)CN(CC(C)C)C(=O)c1cc2c(=O)n3ccccc3nc2s1`, for which the “activation” value was 12.9% (inactive). `CN(C)S(=O)(=O)c1cccc(C(=O)N=C2N=C3C=CC(Cl)=CN3Cc3ccccc32)c1`: the “activation” value is -3.39% (inactive).

As for `COc1ccccc1Nc1nc(NCCCN(C)C)nc(N)c1[N+](=O)[O-]`, the Potency was 2.6 µM (active).

Turning to `CSc1nc(SCC(=O)O)c2c3c(sc2n1)COC(C)(C)C3`, the “activation” value is 13.9% (inactive).

On to `CCc1oc(C(=O)OC)cc1CSC(=N)N`, for which the “activation” value is 16.9% (inactive). In the case of `C/C=C\C=C/C(=O)Nc1cccc(C2=NOC3(C2)C[C@@H](C(N)=O)N(C(=O)COc2ccc(Cl)cc2)C3)c1` (stereo partly drawn), the “activation” value is -5.08% (inactive). Same read-out and setting: with `COc1ccccc1-n1c(SCC(N)=O)nc2sc3c(c2c1=O)CCC3` the figure was -2.61% (inactive). For `CCn1c2ccccc2c2c3ncc4cccn4c3ccc21`, the Potency was 36.8 µM (active).

These data come from PubChem BioAssay AID493201 (National Center for Advancing Translational Sciences (NCATS), 2011).
